{
  "source": "the supplement of paper PMC10037445",
  "key": {"RAW-Dual [1]": {"system": "RAW-Dual", "assay": "NF-kB SEAP reporter activity, fold change vs agonist alone; higher = enhanced NF-kB activity", "procedure,_shortened": "(§1)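 After 50 nL of library stock was delivered by pin tool to RAW-Dual macrophages (50,000 cells/well, DMEM, 384-well plates), a PRR agonist was added 1 h later and the plates were kept at 37 °C, 5% CO2. Twenty hours later, IRF was read from supernatant by QuantiLuc luminescence and NF-κB by QuantiBlue absorbance at 620 nm. Reporter activity is stated as fold change over agonist-alone wells. Wells with IncuCyte confluency under 70% of agonist controls in both mask sets were counted as cytotoxic.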"}, "RAW-Dual [2]": {"system": "RAW-Dual", "assay": "NF-kB SEAP reporter activity, fold change vs agonist alone; cytotoxicity flag (confluency mask): not cytotoxic; higher = enhanced NF-kB activity", "procedure,_shortened": "as §1"}, "RAW-Dual [3]": {"system": "RAW-Dual", "assay": "NF-kB SEAP reporter activity, fold change vs agonist alone; cytotoxicity flag (confluency mask): cytotoxic (confluency <70% of control); higher = enhanced NF-kB activity", "procedure,_shortened": "as §1"}, "[4]": {"conditions": "agonist: ODN 1826 (TLR9) 0.5 ug/mL"}, "[5]": {"conditions": "agonist: Pam2CSK4 (TLR2/6) 0.1 ug/mL"}, "[6]": {"conditions": "agonist: Pam3CSK4 (TLR2/1) 0.1 ug/mL"}, "[7]": {"conditions": "library stock concentration (final ~1000-fold dilution): 10 mM, cytotoxicity flag (confluency mask): not cytotoxic, agonist: Imiquimod (TLR7) […]"}, "[8]": {"conditions": "library stock concentration (final ~1000-fold dilution): 10 mM, cytotoxicity flag (confluency mask): not cytotoxic, agonist: MPLA (TLR4) […]"}},
  "note": "Whole data set: some 2,900 compounds, median “NF-kB SEAP reporter activity, fold change vs agonist alone” near 0.99, cut for the highest 2% near 2.6. This excerpt belongs to a sample that is enriched for the highest values.",
  "data": [
    {"smiles": "NCC1OC(OC2C(CO)OC(OC3C(O)C(N)CC(N)C3OC3OC(CO)C(O)C(O)C3N)C2O)C(N)C(O)C1O.O=S(=O)(O)O", "note": "(stereo not drawn)", "values": [
      {"measurement": "NF-kB SEAP reporter activity", "setting": "RAW-Dual [1]; library stock concentration (final ~1000-fold dilution): 10 mM water, cytotoxicity flag (confluency mask): not cytotoxic, agonist: Imiquimod (TLR7) […]", "value": 0.946},
      {"measurement": "NF-kB SEAP reporter activity", "setting": "RAW-Dual [1]; library stock concentration (final ~1000-fold dilution): 10 mM water, cytotoxicity flag (confluency mask): not cytotoxic, agonist: MPLA (TLR4) […]", "value": 1.03}
    ]},
    {"smiles": "NCC1OC(OC2C(CO)OC(OC3C(O)C(N)CC(N)C3OC3OC(CO)C(O)C(O)C3N)C2O)C(N)C(O)C1O.O=S(=O)(O)O", "note": "(stereo not drawn) (library stock concentration (final ~1000-fold dilution): 10 mM water)", "values": [
      {"measurement": "NF-kB SEAP reporter activity", "setting": "RAW-Dual [2]; agonist: LPS (TLR4) 0.1 ug/mL", "value": 1.05},
      {"measurement": "NF-kB SEAP reporter activity", "setting": "RAW-Dual [2]; [4]", "value": 1.24},
      {"measurement": "NF-kB SEAP reporter activity", "setting": "RAW-Dual [2]; [5]", "value": 1.27},
      {"measurement": "NF-kB SEAP reporter activity", "setting": "RAW-Dual [2]; [6]", "value": 1.03}
    ]},
    {"smiles": "CC(C)(C)NCC(O)COc1ccccc1C1CCCC1.CC(C)(C)NCC(O)COc1ccccc1C1CCCC1.O=S(=O)(O)O", "note": "(stereo not drawn) (library stock concentration (final ~1000-fold dilution): 10 mM)", "values": [
      {"measurement": "NF-kB SEAP reporter activity", "setting": "RAW-Dual [2]; agonist: LPS (TLR4) 0.1 ug/mL", "value": 0.844},
      {"measurement": "NF-kB SEAP reporter activity", "setting": "RAW-Dual [2]; [4]", "value": 1.08},
      {"measurement": "NF-kB SEAP reporter activity", "setting": "RAW-Dual [2]; [5]", "value": 0.857},
      {"measurement": "NF-kB SEAP reporter activity", "setting": "RAW-Dual [2]; [6]", "value": 0.842}
    ]},
    {"smiles": "CC(C)(C)NCC(O)COc1ccccc1C1CCCC1.CC(C)(C)NCC(O)COc1ccccc1C1CCCC1.O=S(=O)(O)O", "note": "(stereo not drawn)", "values": [
      {"measurement": "NF-kB SEAP reporter activity", "setting": "RAW-Dual [1]; [7]", "value": 1.29},
      {"measurement": "NF-kB SEAP reporter activity", "setting": "RAW-Dual [1]; [8]", "value": 1.32}
    ]},
    {"smiles": "CN1CCc2c(c3ccccc3n2Cc2ccc(C(=O)NO)cc2)C1", "note": "(library stock concentration (final ~1000-fold dilution): 10 mM)", "values": [
      {"measurement": "NF-kB SEAP reporter activity", "setting": "RAW-Dual [2]; agonist: LPS (TLR4) 0.1 ug/mL", "value": 1.15},
      {"measurement": "NF-kB SEAP reporter activity", "setting": "RAW-Dual [2]; [4]", "value": 1.21},
      {"measurement": "NF-kB SEAP reporter activity", "setting": "RAW-Dual [2]; [5]", "value": 0.779},
      {"measurement": "NF-kB SEAP reporter activity", "setting": "RAW-Dual [2]; [6]", "value": 1.15}
    ]},
    {"smiles": "CN1CCc2c(c3ccccc3n2Cc2ccc(C(=O)NO)cc2)C1.Cl", "values": [
      {"measurement": "NF-kB SEAP reporter activity", "setting": "RAW-Dual [1]; [7]", "value": 2.44},
      {"measurement": "NF-kB SEAP reporter activity", "setting": "RAW-Dual [1]; [8]", "value": 2.55}
    ]},
    {"smiles": "CN1CCc2c(c3ccccc3n2Cc2ccc(C(=O)NO)cc2)C1", "values": [
      {"measurement": "NF-kB SEAP reporter activity", "setting": "RAW-Dual [1]; [7]", "value": 1},
      {"measurement": "NF-kB SEAP reporter activity", "setting": "RAW-Dual [1]; [8]", "value": 1.11}
    ]},
    {"smiles": "CN1CCc2c(c3ccccc3n2Cc2ccccc2)C1.CN1CCc2c(c3ccccc3n2Cc2ccccc2)C1.O=S(=O)(O)c1cccc2c(S(=O)(=O)O)cccc12", "note": "(library stock concentration (final ~1000-fold dilution): 2 mM)", "values": [
      {"measurement": "NF-kB SEAP reporter activity", "setting": "RAW-Dual [2]; agonist: LPS (TLR4) 0.1 ug/mL", "value": 1.29},
      {"measurement": "NF-kB SEAP reporter activity", "setting": "RAW-Dual [2]; [4]", "value": 0.722},
      {"measurement": "NF-kB SEAP reporter activity", "setting": "RAW-Dual [2]; [5]", "value": 0.952},
      {"measurement": "NF-kB SEAP reporter activity", "setting": "RAW-Dual [2]; [6]", "value": 0.958}
    ]},
    {"smiles": "CN1CCc2c(c3ccccc3n2Cc2ccc(C(=O)NO)cc2)C1.Cl", "note": "(library stock concentration (final ~1000-fold dilution): 10 mM)", "values": [
      {"measurement": "NF-kB SEAP reporter activity", "setting": "RAW-Dual [2]; agonist: LPS (TLR4) 0.1 ug/mL", "value": 5.1},
      {"measurement": "NF-kB SEAP reporter activity", "setting": "RAW-Dual [2]; [4]", "value": 1.71},
      {"measurement": "NF-kB SEAP reporter activity", "setting": "RAW-Dual [2]; [5]", "value": 1.08},
      {"measurement": "NF-kB SEAP reporter activity", "setting": "RAW-Dual [2]; [6]", "value": 1.59}
    ]},
    {"smiles": "CN1CCc2c(c3ccccc3n2Cc2ccccc2)C1.CN1CCc2c(c3ccccc3n2Cc2ccccc2)C1.O=S(=O)(O)c1cccc2c(S(=O)(=O)O)cccc12", "values": [
      {"measurement": "NF-kB SEAP reporter activity", "setting": "RAW-Dual [1]; library stock concentration (final ~1000-fold dilution): 2 mM, cytotoxicity flag (confluency mask): not cytotoxic, agonist: MPLA (TLR4) […]", "value": 1.15}
    ]},
    {"smiles": "CC(C)N(CCC(=O)c1ccc2ccccc2c1)Cc1ccccc1.Cl", "note": "(library stock concentration (final ~1000-fold dilution): 10 mM)", "values": [
      {"measurement": "NF-kB SEAP reporter activity", "setting": "RAW-Dual [3]; agonist: LPS (TLR4) 0.1 ug/mL", "value": 0.45},
      {"measurement": "NF-kB SEAP reporter activity", "setting": "RAW-Dual [3]; [4]", "value": 0.518},
      {"measurement": "NF-kB SEAP reporter activity", "setting": "RAW-Dual [3]; [5]", "value": 0.615},
      {"measurement": "NF-kB SEAP reporter activity", "setting": "RAW-Dual [3]; [6]", "value": 0.442}
    ]},
    {"smiles": "CC(C)N(CCC(=O)c1ccc2ccccc2c1)Cc1ccccc1.Cl", "values": [
      {"measurement": "NF-kB SEAP reporter activity", "setting": "RAW-Dual [1]; library stock concentration (final ~1000-fold dilution): 10 mM, cytotoxicity flag (confluency mask): cytotoxic (confluency <70% of control), agonist: Imiquimod (TLR7) […]", "value": 1.07},
      {"measurement": "NF-kB SEAP reporter activity", "setting": "RAW-Dual [1]; library stock concentration (final ~1000-fold dilution): 10 mM, cytotoxicity flag (confluency mask): cytotoxic (confluency <70% of control), agonist: MPLA (TLR4) […]", "value": 0.507}
    ]},
    {"smiles": "O=C(Nc1ccc(OC(F)(F)F)cc1)c1sccc1NCc1ccnc2ccccc12", "note": "(library stock concentration (final ~1000-fold dilution): 10 mM)", "values": [
      {"measurement": "NF-kB SEAP reporter activity", "setting": "RAW-Dual [2]; agonist: LPS (TLR4) 0.1 ug/mL", "value": 2.86},
      {"measurement": "NF-kB SEAP reporter activity", "setting": "RAW-Dual [2]; [4]", "value": 1.18},
      {"measurement": "NF-kB SEAP reporter activity", "setting": "RAW-Dual [2]; [5]", "value": 0.672},
      {"measurement": "NF-kB SEAP reporter activity", "setting": "RAW-Dual [2]; [6]", "value": 1.07}
    ]},
    {"smiles": "Cc1cc(Nc2ccc(NC(=O)c3ccc(Nc4ccnc5ccccc45)cc3)cc2)nc(N)n1", "values": [
      {"measurement": "NF-kB SEAP reporter activity", "setting": "RAW-Dual [1]; [7]", "value": 1.31},
      {"measurement": "NF-kB SEAP reporter activity", "setting": "RAW-Dual [1]; [8]", "value": 2.36}
    ]},
    {"smiles": "Cc1cc(Nc2ccc(NC(=O)c3ccc(Nc4ccnc5ccccc45)cc3)cc2)nc(N)n1", "note": "(library stock concentration (final ~1000-fold dilution): 10 mM)", "values": [
      {"measurement": "NF-kB SEAP reporter activity", "setting": "RAW-Dual [2]; agonist: LPS (TLR4) 0.1 ug/mL", "value": 2.34},
      {"measurement": "NF-kB SEAP reporter activity", "setting": "RAW-Dual [2]; [4]", "value": 0.228},
      {"measurement": "NF-kB SEAP reporter activity", "setting": "RAW-Dual [2]; [5]", "value": 0.856},
      {"measurement": "NF-kB SEAP reporter activity", "setting": "RAW-Dual [2]; [6]", "value": 1.34}
    ]},
    {"smiles": "O=C(NCCO)c1cccc(-c2cc(Nc3ccc(OC(F)(F)F)cc3)ncn2)c1", "note": "(library stock concentration (final ~1000-fold dilution): 10 mM)", "values": [
      {"measurement": "NF-kB SEAP reporter activity", "setting": "RAW-Dual [2]; agonist: LPS (TLR4) 0.1 ug/mL", "value": 1.15},
      {"measurement": "NF-kB SEAP reporter activity", "setting": "RAW-Dual [2]; [4]", "value": 0.796},
      {"measurement": "NF-kB SEAP reporter activity", "setting": "RAW-Dual [2]; [5]", "value": 0.96},
      {"measurement": "NF-kB SEAP reporter activity", "setting": "RAW-Dual [2]; [6]", "value": 1.03}
    ]},
    {"smiles": "O=C(NCCO)c1cccc(-c2cc(Nc3ccc(OC(F)(F)F)cc3)ncn2)c1", "values": [
      {"measurement": "NF-kB SEAP reporter activity", "setting": "RAW-Dual [1]; [7]", "value": 1.09},
      {"measurement": "NF-kB SEAP reporter activity", "setting": "RAW-Dual [1]; [8]", "value": 1.23}
    ]},
    {"smiles": "O=C(Nc1ccc(OC(F)(F)F)cc1)c1sccc1NCc1ccnc2ccccc12", "values": [
      {"measurement": "NF-kB SEAP reporter activity", "setting": "RAW-Dual [1]; [7]", "value": 1.77},
      {"measurement": "NF-kB SEAP reporter activity", "setting": "RAW-Dual [1]; [8]", "value": 2.25}
    ]}
  ]
}
